Experiment [1] concerns the target Mitogen-activated protein kinase 10 (Mus musculus) (UniProt Q61831). Briefly: JNK3 AlphaScreen Assay (AID 530; active = well fitted curve in either direction with a large enough effect, not every such curve was filed as active;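 also: kinase came from lysate of stimulated human HepG2 cells; signal reports phosphorylation of biotinylated GST-cJun 1-79 at Ser73 with 10 µM ATP; series mostly up to about 57 µM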). In short, it runs like this: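 HepG2 lysate (IL-1b/TNFa pre-activated) + biotin-GST-cJun 1-79 + anti-pSer73 cJun; cpd titration, 15 min RT; ATP 10 uM start; Tris pH 7.6, MgCl2, DTT, vanadate; beads in EDTA buffer; AlphaScreen.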
In experiment [2] the target is 3',5'-cyclic-AMP phosphodiesterase 4B (Homo sapiens) (UniProt Q07343). Description: qHTS Assay for Inhibitors of PDE-IV (AID 607; active = well fitted activation curve with a large enough effect in the main read-out, with a control signal flat, not every such curve was filed as active). An outline of the steps:
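HEK293 ACTOne cells with CNG channel (1000/well), endogenous PDE4; membrane potential dye, compounds up to 22.9 uM final. Fluorescence Ex 535/Em 590; RO 20-1724 (100 uM final) as reference.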
(In qHTS, concentration-response curves come from the screen itself.)

In experiment [3] the target is Cytochrome P450 2C9 (Homo sapiens) (UniProt P11712). Description: qHTS Assay for Inhibitors and Substrates of Cytochrome P450 2C9 (AID 883). Also: nearly all actives have a fitted effect of over 60% in size. Also: potency is read from the fitted curve at half-maximal effect. In short, it runs like this:
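10nM CYP2C9 + 100uM Luciferin-H (=KM), 25mM KPO4; cpd 10 min 37C; NADPH regen, 60 min 37C; stop/detect with P450 Glo-Buffer 20 min; luminescence. Norm. to 57uM sulphaphenazole as full inhibition.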

Experiment [4] addresses Cytochrome P450 3A4 (Homo sapiens) (UniProt P08684). Briefly: qHTS Assay for Inhibitors and Substrates of Cytochrome P450 3A4 (AID 884). Also: nearly all actives have a fitted effect of over 50% in size. Also: potency is read from the fitted curve at half-maximal effect. An outline of the steps:
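Luminescent readout of luciferin produced by CYP3A4 (20 nM) dealkylation of Luciferin-PPXE, 25 uM (its KM). NADPH-driven reaction ran 60 min at RT after 10 min compound preincubation; data scaled to 57 uM ketoconazole as 100% inhibition.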

Experiment [5] shares this target. Briefly: qHTS Assay for Activators of Cytochrome P450 3A4 (AID 885). Also: nearly all actives have a fitted effect of over 65% in size. In short, it runs like this:
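Human CYP3A4 dealkylates Luciferin-PPXE to luciferin, which luciferase detection converts to light. Substrate was at its KM (25uM), buffer 200mM KPO4, reaction 60 min at RT.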

Experiment [6] addresses Cytochrome P450 2C19 (Homo sapiens) (UniProt P33261). Description: qHTS Assay for Inhibitors and Substrates of Cytochrome P450 2C19 (AID 899). Also: potency is read from the fitted curve at half-maximal effect; nearly all actives have a fitted effect of over 60% in size. In short, it runs like this: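 Luminescent read-out of luciferin formed from Luciferin-H EGE (10uM, equal to KM). Enzyme 5nM in 50mM KPO4; compound added, 10 min at 37C, then NADPH regenerating system for 60 min at 37C. Full inhibition defined by 57uM ketoconazole.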

Experiment [7] concerns the target Cytochrome P450 2D6 (Homo sapiens) (UniProt P10635). Briefly: qHTS Assay for Inhibitors and Substrates of Cytochrome P450 2D6 (AID 891). Also: nearly all actives have a fitted effect of over 60% in size. Also: potency is read from the fitted curve at half-maximal effect. An outline of the steps: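 Luminescent read-out of luciferin formed by 5 nM human CYP2D6 demethylating 30 uM Luciferin-ME EGE (Km level) over 60 min at room temperature after NADPH regeneration addition. Data normalized to full inhibition by 1.43 uM quinidine.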

Experiment [8] is described as follows: qHTS for Inhibitors of Plasmodium falciparum (7G8) proliferation (AID 504316). Also: nearly all actives have a fitted effect of over 65% in size. Also: potency is read from the fitted curve at half-maximal effect. An outline of the steps: (§1)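 Parasite growth measured as SYBR Green DNA fluorescence (ex 485, em 535 nm) after overnight lysis following 72 h culture at 37 °C, 0.3% parasitemia, 2.5% hematocrit. Values normalized against DMSO and 0.29 uM artemisinin controls, with plate-stack correction.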

A short description of experiment [9]: qHTS for Inhibitors of Plasmodium falciparum (HB3) proliferation (AID 504318). Also: nearly all actives have a fitted effect of over 60% in size. In short, it runs like this:
as §1

Experiment [10] is described as follows: qHTS for Inhibitors of Plasmodium falciparum (CP250) proliferation (AID 504320). In short, it runs like this:
as §1

The nature of experiment [11]: qHTS for Inhibitors of Plasmodium falciparum (GB4) proliferation (AID 504315). Also: nearly all actives have a fitted effect of over 50% in size. In short, it runs like this:
as §1

Results filed as inconclusive are left out. Active and inactive are the calls of the source. Unless noted, calls follow the shape of the dose curve; as a rule, active = well fitted curve in the direction sought with a large enough effect; inconclusive = small, poorly fitted or top-dose-only effect, or another doubt; inactive = no such curve, though single readings can be large; an effect the other way counts as inactive or inconclusive.

Chain of Cytochrome P450 3A4 (Homo sapiens) (P08684 whole entry, looked up): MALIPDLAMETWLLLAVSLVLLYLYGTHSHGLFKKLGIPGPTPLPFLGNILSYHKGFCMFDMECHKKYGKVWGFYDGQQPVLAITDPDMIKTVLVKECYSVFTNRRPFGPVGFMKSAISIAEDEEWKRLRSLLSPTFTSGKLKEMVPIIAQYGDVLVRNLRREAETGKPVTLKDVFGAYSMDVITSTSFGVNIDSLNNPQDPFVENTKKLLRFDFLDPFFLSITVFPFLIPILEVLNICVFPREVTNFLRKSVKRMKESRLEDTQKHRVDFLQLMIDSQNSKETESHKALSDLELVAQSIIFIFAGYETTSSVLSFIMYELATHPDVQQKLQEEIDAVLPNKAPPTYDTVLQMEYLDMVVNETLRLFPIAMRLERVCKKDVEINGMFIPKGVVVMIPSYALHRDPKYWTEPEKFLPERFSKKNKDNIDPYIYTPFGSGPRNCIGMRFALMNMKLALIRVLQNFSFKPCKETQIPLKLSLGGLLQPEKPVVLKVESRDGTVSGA
Chain of Cytochrome P450 2C19 (Homo sapiens) (P33261 whole entry, looked up): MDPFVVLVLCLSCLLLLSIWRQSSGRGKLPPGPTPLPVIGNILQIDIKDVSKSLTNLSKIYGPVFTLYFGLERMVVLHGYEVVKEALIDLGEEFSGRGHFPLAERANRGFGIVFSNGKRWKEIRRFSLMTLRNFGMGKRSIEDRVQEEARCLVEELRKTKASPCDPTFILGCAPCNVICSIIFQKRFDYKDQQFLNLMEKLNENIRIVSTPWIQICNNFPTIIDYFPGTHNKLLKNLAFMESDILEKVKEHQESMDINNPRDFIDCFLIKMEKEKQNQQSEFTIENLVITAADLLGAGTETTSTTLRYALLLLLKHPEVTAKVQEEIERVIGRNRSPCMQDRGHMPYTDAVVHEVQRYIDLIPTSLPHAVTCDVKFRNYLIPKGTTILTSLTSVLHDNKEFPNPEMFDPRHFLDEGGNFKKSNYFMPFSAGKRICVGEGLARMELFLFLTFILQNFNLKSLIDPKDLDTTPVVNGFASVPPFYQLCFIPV
Chain of 3',5'-cyclic-AMP phosphodiesterase 4B (Homo sapiens) (Q07343 whole entry, looked up): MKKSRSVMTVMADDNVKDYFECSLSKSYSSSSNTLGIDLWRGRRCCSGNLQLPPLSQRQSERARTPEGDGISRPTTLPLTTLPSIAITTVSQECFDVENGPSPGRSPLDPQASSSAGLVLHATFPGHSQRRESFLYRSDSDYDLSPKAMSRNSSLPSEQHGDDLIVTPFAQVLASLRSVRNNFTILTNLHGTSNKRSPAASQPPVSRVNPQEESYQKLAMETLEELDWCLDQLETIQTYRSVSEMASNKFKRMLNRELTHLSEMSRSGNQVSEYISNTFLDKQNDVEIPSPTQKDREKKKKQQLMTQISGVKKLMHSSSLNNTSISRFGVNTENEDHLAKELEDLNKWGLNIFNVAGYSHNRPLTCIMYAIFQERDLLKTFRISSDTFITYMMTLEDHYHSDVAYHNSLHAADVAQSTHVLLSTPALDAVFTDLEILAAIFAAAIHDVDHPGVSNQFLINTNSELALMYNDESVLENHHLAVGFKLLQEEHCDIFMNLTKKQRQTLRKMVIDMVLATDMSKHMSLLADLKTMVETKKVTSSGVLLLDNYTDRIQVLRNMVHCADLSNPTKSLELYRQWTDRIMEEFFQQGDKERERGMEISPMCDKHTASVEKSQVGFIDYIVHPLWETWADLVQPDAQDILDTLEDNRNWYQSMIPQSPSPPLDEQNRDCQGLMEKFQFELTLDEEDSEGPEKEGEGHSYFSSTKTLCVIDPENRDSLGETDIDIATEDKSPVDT
Chain of Cytochrome P450 2C9 (Homo sapiens) (P11712 whole entry, looked up): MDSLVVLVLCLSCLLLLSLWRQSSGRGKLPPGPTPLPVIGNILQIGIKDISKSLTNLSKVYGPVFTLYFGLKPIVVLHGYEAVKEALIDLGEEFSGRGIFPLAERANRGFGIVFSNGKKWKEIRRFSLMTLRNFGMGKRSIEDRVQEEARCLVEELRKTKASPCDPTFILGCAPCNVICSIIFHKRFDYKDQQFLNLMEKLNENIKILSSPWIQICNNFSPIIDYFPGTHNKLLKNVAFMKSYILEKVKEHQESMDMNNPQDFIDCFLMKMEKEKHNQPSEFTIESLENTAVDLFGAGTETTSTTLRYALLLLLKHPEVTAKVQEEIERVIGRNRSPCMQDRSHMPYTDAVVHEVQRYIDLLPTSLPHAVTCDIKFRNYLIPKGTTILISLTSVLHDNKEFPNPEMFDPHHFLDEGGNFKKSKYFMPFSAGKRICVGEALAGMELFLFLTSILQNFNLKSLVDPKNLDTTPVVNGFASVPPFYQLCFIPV
Chain of Cytochrome P450 2D6 (Homo sapiens) (P10635 whole entry, looked up): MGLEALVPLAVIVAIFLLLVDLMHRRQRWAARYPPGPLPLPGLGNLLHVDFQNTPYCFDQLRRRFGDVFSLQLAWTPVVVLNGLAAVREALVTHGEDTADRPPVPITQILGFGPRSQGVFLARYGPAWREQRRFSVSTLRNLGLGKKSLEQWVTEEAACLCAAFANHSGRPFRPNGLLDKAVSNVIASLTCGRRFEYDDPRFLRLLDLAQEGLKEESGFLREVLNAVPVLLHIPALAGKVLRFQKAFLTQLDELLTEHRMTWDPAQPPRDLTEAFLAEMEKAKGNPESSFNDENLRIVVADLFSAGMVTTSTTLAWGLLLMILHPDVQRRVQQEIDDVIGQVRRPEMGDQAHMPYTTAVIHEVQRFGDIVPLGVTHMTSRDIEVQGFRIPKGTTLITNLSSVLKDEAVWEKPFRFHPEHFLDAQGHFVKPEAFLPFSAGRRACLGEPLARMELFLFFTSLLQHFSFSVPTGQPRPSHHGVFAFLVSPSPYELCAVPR

Turning to `COC(=O)[C@@]1(Cc2ccc(F)cc2)[C@H]2c3cc(C(=O)N(C)C)n(Cc4ccc(Cl)c(C(F)(F)F)c4)c3C[C@H]2CN1C(=O)c1ccccc1`, the Potency result in experiment [1], in experiment [2] and in [5] was “inactive” throughout. In addition, the Potency in [3] is 3980 nM (active); in experiment [4], 2000 nM (active).
As for `O=C(NCCF)[C@H]1C[C@@H]1[C@H](NP(=O)(c1ccccc1)c1ccccc1)c1ccccc1`, the Potency entry in [1] and in experiment [2] was “inactive” in each case.
With `COC(=O)[C@@]1(Cc2ccccc2)[C@H]2c3cc(C(=O)N4CCCC4)n(Cc4ccsc4Br)c3C[C@H]2CN1C(=O)c1ccccc1`, the Potency entry in experiment [1], in [2] and in experiment [5] was “inactive” each time. For the same compound, the Potency in experiment [3] is 2000 nM (active); in [4], 3980 nM (active); in experiment [6], 2510 nM (active).
For `COC(=O)c1ccc(C#CC(NP(=O)(c2ccccc2)c2ccccc2)c2ccccc2)cc1` (centres undefined), the Potency entry in experiment [1] is “inactive”.
Regarding `C[C@@H](C(=O)Nc1ccc2ccccc2c1)[C@H]1C[C@]1(C)[C@H](NP(=O)(c1ccccc1)c1ccccc1)c1ccccc1`, the Potency result in experiment [1], in experiment [2] and in [5] was “inactive” in each case. Besides, the values for the Potency in experiment [4] and in [7] were 2000 nM (active) and 794 nM (active), respectively.
`O=C(NCc1ccccc1)[C@H]1C[C@@H]1[C@H](NP(=O)(c1ccccc1)c1ccccc1)c1ccccc1`: the Potency entry in experiment [1] and in experiment [2] was “inactive” throughout.
For the compound `CCN1C(=O)N[C@@H](c2ccco2)C(C(=O)OC)=C1C`, the Potency result in experiment [8] and in experiment [9] was “inactive” throughout.
Turning to `COC(=O)[C@@]1(Cc2ccc(F)cc2)[C@H]2c3cc(C(=O)N4CCCC4)n(Cc4ccc(C)o4)c3C[C@H]2CN1C(=O)c1ccccc1`, the Potency entry in experiment [1], in experiment [2] and in experiment [5] was “inactive” throughout. In addition, the results for the Potency in experiment [3], in experiment [4] and in experiment [6] were 3980 nM (active), 3160 nM (active) and 5010 nM (active), respectively.
For `CC(C)c1cccc2nc3c(c([Si](C)(C)C)c12)Cn1c-3cccc1=O`, the Potency entry in experiment [1], in [2] and in experiment [5] was “inactive” throughout.
Take `CCOC(=O)CNC(=O)O[C@@H]1C(=O)c2cc(OC)ccc2O[C@H]1c1ccc(OC)c(Br)c1`: the Potency entry in [8], in [9] and in experiment [10] was “inactive” throughout.
Take `COC/C=C/C1=CC2=CC(=O)C(C)(OC(=O)c3cnc4ccccc4n3)C(=O)C2=CN1CC1CC1` (centres undefined): the Potency result in [8] and in experiment [9] was “inactive” throughout.
As to `C/C(=C\C1CCCCC1)C(NC(=O)c1ccc(C(F)(F)F)cc1)c1ccc(-c2ccccc2)cc1` (centres undefined), the Potency result in experiment [1], in experiment [2] and in experiment [5] was “inactive” in each case.
As to `COC(=O)C1(CC(C)C)C=C2C(=C(c3ccccc3)C(=O)C2C)CN1` (centres undefined), the Potency entry in experiment [1] and in experiment [5] was “inactive” throughout.
Regarding `CCOC(=O)CN1C(=O)N[C@@H](c2cccc(F)c2)C(C(=O)OC)=C1C`, the Potency entry in experiment [11], in [9] and in [10] was “inactive” throughout.
In the case of `CC[C@H]1C2=C3C(CC[C@H]4C(OCc5ccc(F)cc5C(F)(F)F)OC[C@](C)([C@@H]34)N(C(=O)OC(C)(C)C)C2)C2COC(=O)OCC21` (some centres undefined), the Potency result in [1], in experiment [2] and in experiment [5] was “inactive” in each case.
For `CC(C)[C@@H](CC(=O)N[C@@H]1CCCC[C@H]1C(=O)N[C@H](CC(=O)N[C@@H](CCC(=O)O)CC(=O)O)Cc1ccccc1)NC(=O)C[C@H](Cc1c[nH]c2ccccc12)NC(=O)[C@@H]1CNCC[C@H]1N`, the Potency result in experiment [3] and in [7] was “inactive” each time.
Take `COC(=O)[C@@]1(Cc2ccc(F)cc2)[C@H]2c3cc(C(=O)N(C)C)n(Cc4ccc(C)o4)c3C[C@H]2CN1C(=O)c1ccccc1`: the Potency entry in [1] and in experiment [5] was “inactive” each time. Further, in [4], the Potency was 2510 nM (active).
With `Cc1cc(CNC(=O)[C@H]2C[C@@H]2[C@H](NP(=O)(c2ccccc2)c2ccccc2)c2ccccc2)nn1C`, the Potency entry in [2] and in experiment [5] was “inactive” each time. The Potency in [4] was 2510 nM (active).
On to `COC(=O)[C@H]1C[C@@H]1[C@H](NC(=O)c1ccccc1)c1ccccc1`, for which the Potency entry in [1], in [2] and in experiment [4] was “inactive” throughout. Moreover, the Potency in experiment [6] was 7940 nM (active).
On to `COC(=O)[C@H](C)[C@H]1C[C@]1(C)[C@H](NC(=O)OCc1ccccc1)c1ccccc1`, for which the Potency result in [2] and in experiment [5] was “inactive” in each case. Moreover, the Potency in experiment [3] is 2000 nM (active); in experiment [4], 7940 nM (active); in experiment [6], 251 nM (active).
`COC(=O)[C@H]1C[C@@H]1[C@H](NC(=O)OCc1ccccc1)c1ccccc1`: the Potency result in experiment [1], in experiment [2] and in experiment [5] was “inactive” throughout. Besides, in experiment [6], the Potency was 3160 nM (active).
On to `CO[C@@H]1/C=C\O[C@]2(C)Oc3c(C)c(O)c4c(O)c(c(/C=N\N5CCN(C)CC5)c(O)c4c3C2=O)NC(=O)/C(C)=C\C=C/[C@H](C)[C@H](O)[C@H](C)[C@H](O)[C@H](C)[C@H](OC(C)=O)[C@@H]1C`, for which the Potency result in [2] was “inactive”.
Take `COC(=O)CC1c2ccccc2C=C(C)N1C(=O)OC` (centres undefined): the Potency result in experiment [9] is “inactive”.
On to `COC(=O)[C@@H]1C[C@H]1[C@@H](NS(=O)(=O)c1ccc(-c2ccccc2)cc1)c1ccccc1`, for which the Potency result in experiment [1] and in experiment [2] was “inactive” each time.
Consider `COC(=O)C1=C(C(=O)OC)[C@@H]2Nc3ccccc3[C@@]23C[C@@H](C(=O)OC)N(S(=O)(=O)c2ccc4c(c2)OCCN4C)C3=N1`, for which the Potency in experiment [8] was 1510 nM (active).

The values are drawn from PubChem BioAssay (NCATS).
